Our source for the Percent Effect values is ChEMBL document CHEMBL3988442, “University of Dundee, Small-Polar-MMV Screening Library” (2021).

For some assays here: Potency and affinity values are given separately.

What all share (design): scale not given: direction of the effect not stated beside the values
Assay [1] deals with Protein translocase subunit SecA (Escherichia coli (strain K12)) (UniProt P10408). As to the kind of experiment: Assay to Identify E. coli SecA ATPase Inhibitors. It is filed as functional. Conditions: 30 µM.
Assay [2] concerns the target T1, Ubiquitin-activating enzyme e1, putative (Leishmania donovani (strain BPK282A1)) (UniProt E9BSI1).
T1 sequence (whole entry): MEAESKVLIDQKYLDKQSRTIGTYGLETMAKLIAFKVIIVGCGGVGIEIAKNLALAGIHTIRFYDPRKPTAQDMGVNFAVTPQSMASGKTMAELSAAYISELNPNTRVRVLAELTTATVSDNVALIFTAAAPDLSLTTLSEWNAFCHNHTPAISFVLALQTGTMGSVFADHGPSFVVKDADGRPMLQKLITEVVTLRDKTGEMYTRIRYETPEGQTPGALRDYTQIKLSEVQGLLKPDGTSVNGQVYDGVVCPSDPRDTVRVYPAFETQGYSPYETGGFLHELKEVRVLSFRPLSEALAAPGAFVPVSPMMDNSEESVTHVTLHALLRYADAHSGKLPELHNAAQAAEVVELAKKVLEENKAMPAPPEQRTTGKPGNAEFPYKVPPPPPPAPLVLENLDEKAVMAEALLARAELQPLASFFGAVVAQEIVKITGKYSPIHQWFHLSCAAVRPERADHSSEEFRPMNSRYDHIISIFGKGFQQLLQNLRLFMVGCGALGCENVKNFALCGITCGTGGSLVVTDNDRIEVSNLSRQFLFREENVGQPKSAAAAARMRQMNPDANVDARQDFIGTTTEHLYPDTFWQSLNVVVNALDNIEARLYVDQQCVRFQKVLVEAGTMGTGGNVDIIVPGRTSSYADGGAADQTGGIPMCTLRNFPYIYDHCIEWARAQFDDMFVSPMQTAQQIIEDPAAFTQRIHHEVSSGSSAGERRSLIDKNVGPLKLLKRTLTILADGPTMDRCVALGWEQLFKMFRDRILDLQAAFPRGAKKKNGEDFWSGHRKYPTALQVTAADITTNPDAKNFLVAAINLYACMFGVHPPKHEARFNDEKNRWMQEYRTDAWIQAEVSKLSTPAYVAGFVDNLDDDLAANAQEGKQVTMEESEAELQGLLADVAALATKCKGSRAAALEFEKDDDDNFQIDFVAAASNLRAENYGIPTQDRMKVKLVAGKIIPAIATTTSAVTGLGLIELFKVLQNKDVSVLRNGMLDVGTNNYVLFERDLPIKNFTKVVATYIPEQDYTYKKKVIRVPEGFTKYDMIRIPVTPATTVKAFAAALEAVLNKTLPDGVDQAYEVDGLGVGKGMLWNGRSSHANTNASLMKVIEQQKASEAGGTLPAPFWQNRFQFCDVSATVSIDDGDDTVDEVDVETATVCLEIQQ
Nature of the assay: Leishmania donovani Ubiquitin Activating Enzyme (LdE1). In kind it is functional. Conditions: 30 µM.

Assay [3] concerns the target Sialic acid-binding Ig-like lectin 9 (Homo sapiens) (UniProt Q9Y336). Nature of the assay: Hs-Siglec9 ALPHAscreen SOP 20170721. Conditions: 10 µM. On the technique in general: Alpha assays give light when donor and acceptor beads are brought close together.
The subject of another assay is Trypanosoma cruzi. Nature of the assay: Trypanosoma cruzi phosphomannomutase and mannose-1-phosphate guanylyltransferase assay. It is filed as functional. Conditions: 10 µM.
The target of assay [4] is T2, Arginase-2, mitochondrial (Homo sapiens) (UniProt P78540).
T2 sequence (whole entry): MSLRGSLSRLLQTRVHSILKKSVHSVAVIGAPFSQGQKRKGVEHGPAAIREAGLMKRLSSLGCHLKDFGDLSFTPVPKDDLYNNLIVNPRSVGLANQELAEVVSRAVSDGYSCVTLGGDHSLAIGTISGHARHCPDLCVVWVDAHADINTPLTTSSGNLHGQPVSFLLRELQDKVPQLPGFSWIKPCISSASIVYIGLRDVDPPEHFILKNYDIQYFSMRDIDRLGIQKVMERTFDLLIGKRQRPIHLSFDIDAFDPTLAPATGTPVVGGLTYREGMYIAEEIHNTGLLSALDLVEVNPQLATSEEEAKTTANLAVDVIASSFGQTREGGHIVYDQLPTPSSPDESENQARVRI
As to the kind of experiment: in vitro enzyme assay to detect the production of urea directly proportional to the activity of Arginase II. Also: in the data most compounds retested in dose-response had high values. It is filed as functional. Conditions: 33.3 µM.

The target of assay [5] is T3, Proteasome subunit beta (Trypanosoma cruzi) (UniProt O96673).
T3 sequence (whole entry): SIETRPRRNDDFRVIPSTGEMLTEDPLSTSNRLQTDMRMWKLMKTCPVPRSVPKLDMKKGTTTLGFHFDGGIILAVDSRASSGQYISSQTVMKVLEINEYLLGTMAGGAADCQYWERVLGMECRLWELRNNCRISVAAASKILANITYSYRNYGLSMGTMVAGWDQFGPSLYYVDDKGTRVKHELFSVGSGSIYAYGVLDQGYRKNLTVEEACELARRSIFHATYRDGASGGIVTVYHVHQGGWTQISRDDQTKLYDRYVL
Nature of the assay: Trypanosoma cruzi proteasome chymotrypsin-like activity (TcProtChymo) assay. Also: in the data most compounds retested in dose-response had high values. It is filed as functional. Conditions: 9.37 µM.

For the next assay, the species on record is Homo sapiens. Nature of the assay: To identify inhibition of the IFN signalling (Jak-Stat) pathway via expression of an eGFP reporter gene under the control of an IFN-stimulated response element (ISRE) containing MxA promoter. In kind it is functional. Conditions: 30 µM. (In general: In a reporter assay the amount or activity of a reporter protein is the signal.)

Assay [6] addresses T4, Tyrosyl-tRNA synthetase, putative (Trypanosoma cruzi (strain CL Brener)) (UniProt Q4DSP6).
T4 sequence (whole entry): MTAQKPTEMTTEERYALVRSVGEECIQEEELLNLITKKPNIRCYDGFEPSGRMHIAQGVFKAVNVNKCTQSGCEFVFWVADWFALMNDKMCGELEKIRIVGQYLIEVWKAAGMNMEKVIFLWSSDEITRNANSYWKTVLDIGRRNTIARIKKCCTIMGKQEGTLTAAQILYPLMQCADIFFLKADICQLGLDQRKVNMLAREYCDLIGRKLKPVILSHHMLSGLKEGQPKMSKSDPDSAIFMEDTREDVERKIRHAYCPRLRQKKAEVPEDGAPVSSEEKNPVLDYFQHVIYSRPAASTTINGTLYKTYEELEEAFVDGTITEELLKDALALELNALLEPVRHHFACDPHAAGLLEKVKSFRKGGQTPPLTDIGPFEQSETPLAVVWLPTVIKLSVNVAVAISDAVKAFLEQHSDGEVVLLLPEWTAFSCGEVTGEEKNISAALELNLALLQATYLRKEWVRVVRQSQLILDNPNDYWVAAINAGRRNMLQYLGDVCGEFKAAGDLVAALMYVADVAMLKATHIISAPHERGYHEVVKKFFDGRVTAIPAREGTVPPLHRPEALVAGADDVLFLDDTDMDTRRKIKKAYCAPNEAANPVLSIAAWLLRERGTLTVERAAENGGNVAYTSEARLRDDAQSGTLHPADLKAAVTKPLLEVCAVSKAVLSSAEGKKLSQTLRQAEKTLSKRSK
As to the kind of experiment: Trypanosoma cruzi tyrosyl tRNA synthetase (TcYRS) _High Tyrosine SOP. Also: in the data most compounds retested in dose-response had high values. It is filed as functional. The note with it: 30 µM.

Assay [7] has as its target T4, Tyrosyl-tRNA synthetase, putative (Trypanosoma cruzi (strain CL Brener)). Nature of the assay: Trypanosoma cruzi tyrosyl tRNA synthetase (TcYRS) SOP. It is filed as functional. The note with it: 30 µM.
For assay [8], the target named is Chromo domain-containing protein 1 (Saccharomyces cerevisiae (strain ATCC 204508 / S288c) (Baker's yeast)) (UniProt P32657). As to the kind of experiment: ScCHD-1 Enzyme Inhibition Assay. Also: in the data most compounds retested in dose-response had high values. Conditions: 30 µM. It is filed as functional.
Sequence of Chromo domain-containing protein 1 (Saccharomyces cerevisiae (strain ATCC 204508 / S288c) (Baker's yeast)) (P32657 whole entry, the tested form may be a part): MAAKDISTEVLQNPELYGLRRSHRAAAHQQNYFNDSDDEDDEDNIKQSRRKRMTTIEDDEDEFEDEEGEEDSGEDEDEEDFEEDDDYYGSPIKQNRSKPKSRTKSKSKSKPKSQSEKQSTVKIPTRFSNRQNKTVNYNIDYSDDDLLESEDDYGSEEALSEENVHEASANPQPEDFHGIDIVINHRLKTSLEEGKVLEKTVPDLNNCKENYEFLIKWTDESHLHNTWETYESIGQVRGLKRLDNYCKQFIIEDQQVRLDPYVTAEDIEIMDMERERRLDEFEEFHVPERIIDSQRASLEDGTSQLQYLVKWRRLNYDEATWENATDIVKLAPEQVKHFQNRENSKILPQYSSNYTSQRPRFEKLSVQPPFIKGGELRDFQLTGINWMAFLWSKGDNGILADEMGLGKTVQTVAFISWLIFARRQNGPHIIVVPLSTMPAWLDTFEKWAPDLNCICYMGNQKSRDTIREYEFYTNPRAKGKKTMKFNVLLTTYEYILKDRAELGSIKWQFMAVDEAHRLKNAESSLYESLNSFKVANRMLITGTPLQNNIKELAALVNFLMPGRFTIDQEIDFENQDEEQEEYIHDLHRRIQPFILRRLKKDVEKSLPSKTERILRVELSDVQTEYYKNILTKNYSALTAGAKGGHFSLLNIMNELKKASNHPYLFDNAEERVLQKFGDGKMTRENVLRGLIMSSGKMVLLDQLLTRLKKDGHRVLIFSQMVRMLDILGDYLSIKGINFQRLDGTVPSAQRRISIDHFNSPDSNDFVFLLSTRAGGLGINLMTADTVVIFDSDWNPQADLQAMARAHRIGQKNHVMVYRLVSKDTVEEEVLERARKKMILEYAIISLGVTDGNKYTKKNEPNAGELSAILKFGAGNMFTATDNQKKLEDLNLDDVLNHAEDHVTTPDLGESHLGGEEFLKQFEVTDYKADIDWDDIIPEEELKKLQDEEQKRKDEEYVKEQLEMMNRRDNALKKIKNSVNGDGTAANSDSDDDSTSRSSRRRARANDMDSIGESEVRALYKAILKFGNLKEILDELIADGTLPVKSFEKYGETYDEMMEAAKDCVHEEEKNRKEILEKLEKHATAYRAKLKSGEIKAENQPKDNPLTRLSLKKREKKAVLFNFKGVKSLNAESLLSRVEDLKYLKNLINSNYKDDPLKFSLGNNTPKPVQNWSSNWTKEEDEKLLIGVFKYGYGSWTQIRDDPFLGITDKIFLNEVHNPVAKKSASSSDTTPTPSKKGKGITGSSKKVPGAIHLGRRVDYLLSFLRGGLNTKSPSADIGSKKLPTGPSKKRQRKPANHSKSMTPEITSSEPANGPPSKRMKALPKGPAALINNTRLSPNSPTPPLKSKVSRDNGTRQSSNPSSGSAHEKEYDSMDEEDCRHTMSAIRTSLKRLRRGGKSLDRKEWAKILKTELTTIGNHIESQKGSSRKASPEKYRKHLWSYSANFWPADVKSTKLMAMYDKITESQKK

Sequence of Sialic acid-binding Ig-like lectin 9 (Homo sapiens) (Q9Y336 whole entry): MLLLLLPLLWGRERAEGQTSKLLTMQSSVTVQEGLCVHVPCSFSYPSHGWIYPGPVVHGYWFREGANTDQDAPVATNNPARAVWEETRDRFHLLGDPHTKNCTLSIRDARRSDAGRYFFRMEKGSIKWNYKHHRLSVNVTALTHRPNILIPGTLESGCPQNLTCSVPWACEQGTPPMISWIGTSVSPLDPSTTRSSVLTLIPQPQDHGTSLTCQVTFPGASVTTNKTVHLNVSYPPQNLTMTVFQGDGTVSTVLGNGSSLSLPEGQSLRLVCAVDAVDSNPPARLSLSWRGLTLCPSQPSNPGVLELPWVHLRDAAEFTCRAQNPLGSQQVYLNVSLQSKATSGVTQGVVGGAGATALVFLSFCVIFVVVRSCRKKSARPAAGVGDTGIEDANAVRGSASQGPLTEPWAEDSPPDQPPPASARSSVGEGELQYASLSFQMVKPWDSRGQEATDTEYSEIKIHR
Sequence of Protein translocase subunit SecA (Escherichia coli (strain K12)) (P10408 whole entry): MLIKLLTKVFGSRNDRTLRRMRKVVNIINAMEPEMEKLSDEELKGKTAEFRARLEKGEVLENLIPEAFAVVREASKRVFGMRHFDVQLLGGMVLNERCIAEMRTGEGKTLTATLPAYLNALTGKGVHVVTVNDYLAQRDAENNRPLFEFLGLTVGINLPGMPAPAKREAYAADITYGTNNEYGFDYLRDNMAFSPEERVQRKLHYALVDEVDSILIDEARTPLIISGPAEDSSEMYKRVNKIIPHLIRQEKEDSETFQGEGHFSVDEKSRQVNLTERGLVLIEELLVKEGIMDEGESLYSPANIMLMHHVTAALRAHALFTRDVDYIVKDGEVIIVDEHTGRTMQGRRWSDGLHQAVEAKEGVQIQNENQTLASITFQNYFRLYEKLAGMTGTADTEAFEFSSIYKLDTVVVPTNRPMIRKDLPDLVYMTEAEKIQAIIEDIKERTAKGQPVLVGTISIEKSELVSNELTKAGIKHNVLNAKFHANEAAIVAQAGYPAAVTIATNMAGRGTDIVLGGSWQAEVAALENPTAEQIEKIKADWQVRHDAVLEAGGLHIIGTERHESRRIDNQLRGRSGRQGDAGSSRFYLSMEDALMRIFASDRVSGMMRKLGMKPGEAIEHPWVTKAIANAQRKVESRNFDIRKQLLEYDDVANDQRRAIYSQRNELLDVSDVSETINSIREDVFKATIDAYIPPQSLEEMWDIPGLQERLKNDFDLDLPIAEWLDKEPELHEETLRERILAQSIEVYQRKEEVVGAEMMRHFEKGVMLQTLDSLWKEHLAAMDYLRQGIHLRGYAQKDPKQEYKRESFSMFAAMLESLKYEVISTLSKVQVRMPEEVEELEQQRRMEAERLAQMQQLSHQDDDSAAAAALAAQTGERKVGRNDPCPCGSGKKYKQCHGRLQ

As to `O=C(CCSc1ccc(F)cc1)NS(=O)(=O)c1ccc2c(c1)OCCO2`, the Percent Effect in assay [1] was -5.54%; in assay [2], -10.3%; in assay [3], -3.31%; in the assay with Trypanosoma cruzi it was 4.22%; in assay [4], -2.05%; in assay [5] it was 13.1%. The Percent Effect in the assay listed under Homo sapiens was 1.97%; in assay [6], -11%; in [7], -1.21%; in assay [8], -2.81%.

With `COc1ccc(CN2C[C@@H]3COC[C@]3(CN(C)C)C2)cc1`, the Percent Effect was -12.1% in assay [1]; -1.3% in assay [2]; -2.55% in assay [3]; 1.07% in the assay with Trypanosoma cruzi; -1.22% in assay [4]; 8.56% in assay [5]. In addition, the Percent Effect in the assay listed under Homo sapiens was -15%; in [6] it was 4.74%; in assay [7], 7.69%; in assay [8], -0.368%.

Consider `CCc1ccc(O)c(C(=O)NC2CCN(C(=O)OC)CC2)c1`, for which the Percent Effect in [1] is 0.0182%; in assay [2], 15.4%; in [3] it was -8.93%; in the assay with Trypanosoma cruzi it was -4.79%; in [4], 4.51%; in assay [5] it was 5.89%. The Percent Effect is 36.6% in the assay filed under Homo sapiens, 5.26% in [6], 13.2% in assay [7] and -4.89% in assay [8].

Take `CS(=O)(=O)NCC1CCCN(C(=O)COCC(F)(F)F)C1` (stereo not given): the Percent Effect in [1] was -0.972%; in assay [2] it was 15.4%; in assay [3], 0.69%; in the assay on Trypanosoma cruzi, 0.845%; in assay [4], 2.87%; in assay [5] it was 6.57%. The Percent Effect was 9.12% in the assay listed under Homo sapiens, 2.39% in [6], 22.9% in assay [7] and -7.07% in assay [8].

Take `CC(C)(C)C(O)CN1CCN(C(=O)c2cccc3ncccc23)CC1` (stereo not given): the Percent Effect in assay [1] was -3.23%; in assay [2], 12.8%; in assay [3], -15.5%; in the assay with Trypanosoma cruzi, -7.23%; in assay [4], -0.41%; in assay [5] it was 8.11%. The Percent Effect in the assay filed under Homo sapiens is -0.457%; in [6], 3.35%; in assay [7], 10.8%; in assay [8] it was -6.72%.

For `Cc1ccc(-c2nc(CCNC(=O)NC3CCN(C)CC3)co2)cc1`, the Percent Effect in assay [1] was -4.38%; in assay [2], 8%; in assay [3], -2.04%; in the assay with Trypanosoma cruzi it was 1.81%; in assay [4] it was -4.88%; in [5], 12.3%. The Percent Effect in the assay filed under Homo sapiens is 9.37%; in assay [6], 3.68%; in assay [7], 5.13%; in [8], -12.9%.

For the compound `Cc1cc(C)n2cc(CN3CCCC3Cn3nc(C)nc3C)nc2n1` (stereo not given), the Percent Effect in assay [1] was -6.31%; in [2], -2.67%; in assay [3], 2.66%; with Trypanosoma cruzi, 3.41%; in assay [4] it was 3.1%; in assay [5], 10.6%. Besides, the Percent Effect in the assay listed under Homo sapiens was 1.56%; in assay [6], 16.3%; in assay [7], 15.4%; in assay [8], -6.76%.

`Cn1c(CN2CCCC2c2noc(C3CC3)n2)cc(=O)n(C)c1=O` (stereo not given): the Percent Effect was -8.17% in [1]; 2.67% in assay [2]; -1.87% in assay [3]; -3.01% in the assay on Trypanosoma cruzi; -3.99% in assay [4]; 5.85% in [5]. Moreover, the Percent Effect in the assay filed under Homo sapiens is 13.9%; in [6], 0.526%; in assay [7], 0%; in assay [8], -5.06%.
